High-throughput results from PubChem BioAssay.
The list is not random: actives were taken first. Their share in the collection is about 6.1%.
D3 ag – activates the human D3 dopamine receptor. P35462. D3R DiscoveRx beta-arrestin cells, luminescence, 90 min. max activation, %. hit rate 0.58% among 410,000; in the data active = max activation above about 30%; also: 0% is about no effect
Target sequence (P35462 whole entry, looked up): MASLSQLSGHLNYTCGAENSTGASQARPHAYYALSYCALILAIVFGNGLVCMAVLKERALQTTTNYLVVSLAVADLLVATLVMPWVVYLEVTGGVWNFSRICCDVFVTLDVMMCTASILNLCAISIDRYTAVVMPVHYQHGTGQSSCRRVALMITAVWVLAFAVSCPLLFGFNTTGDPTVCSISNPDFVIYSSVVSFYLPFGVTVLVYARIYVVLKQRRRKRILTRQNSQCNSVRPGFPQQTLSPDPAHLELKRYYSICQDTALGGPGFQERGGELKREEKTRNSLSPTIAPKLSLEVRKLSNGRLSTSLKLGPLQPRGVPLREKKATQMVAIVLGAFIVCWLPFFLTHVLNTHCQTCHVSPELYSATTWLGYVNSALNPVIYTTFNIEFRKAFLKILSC
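Agonist-mode cell screen: cells plated at 1500/well and incubated overnight at 37 °C, then exposed to library compounds for 90 min at 37 °C. Detection reagent was added for 30–60 min at room temperature, and luminescence was read.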
D1 PAM – potentiators of human D1 dopamine receptor | P21728 | HEK293 TREx D1 cells, calcium flux, dopamine EC20 potentiation | potentiation, % at 10 µM | hit rate 0.036% among 360,000 | AID 504651; in the data active = potentiation above about 30%; also: 0% is about no effect
D1 antagonist – blocks dopamine activation of the human D1 receptor; P21728; HEK293 TREx D1 cells, calcium flux, dopamine EC80; hits give low values; activity change, negative = inhibition, % at 10 µM; hit rate 3.2% among 360,000; in the data active = activity change below about -30%; also: % is scaled to controls: 0 for no effect and ±100 for the full control effect
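Kinetic fluorescence of a calcium dye serves as the read-out. D1-expressing Hek293 Trex cells, induced overnight at 30 C, are exposed to compound for 180 s before an EC80 dopamine addition, then read 180 s further.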
DRD3 antagonist – antagonists of human D3 dopamine receptor | AID 652054 | P35462 | hit rate 2.5% among 360,000 | D3R cells, DiscoveRx beta-arrestin luminescence, antagonist mode; hits give low values | max response, negative = inhibition, %; in the data active = max response below about -50%; inconclusive = no clear call, values can overlap the other calls; also: % is scaled to controls: 0 for no effect and ±100 for the full control effect
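Cells expressing the human receptor were seeded at 1500 cells/well, incubated overnight at 37 degrees C in 5% CO2, then exposed to library compounds with dopamine controls for 90 minutes at 37 degrees C before luminescent detection.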
D1 agonist – human D1 receptor agonism; P21728; HEK293 T-REx D1 cells, calcium flux, agonist mode; activation, % at 2 µM; hit rate 1% among 360,000; AID 504660; in the data active = activation above about 30%; also: 0% is about no effect
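Agonism was scored from calcium flux recorded over 180 s (1 read/s) after pintool compound addition, following a 10-cycle baseline. Cells were inducible force-coupled HEK293 TREx D1, plated overnight at 30 C and loaded with no-wash calcium dye.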
* = called active by the depositor; ? = inconclusive; . = no result shown; ! = not active in a repeat.

SMILES	D3 ag	D1 PAM	D1 antagonist	DRD3 antagonist	D1 agonist
O=C(c1ccc(CNS(=O)(=O)c2ccccc2)cc1)N1CCN(c2ccccn2)CC1	1.4	0.7	8.7	33.2	1.8
OC(CNCCC(c1ccccc1)c1ccccc1)COc1ccccc1 (configuration not stated)	-12.3	-6.2	-61.0*	-25.7	10.7
Cc1cc(C)nc(/N=C(\N)Nc2ccc(C(C)C)cc2)n1	5.2	0.3	-23.2	4.6	34.9*
Cc1nnc(SCC(=O)NCC2CCCO2)n1Cc1ccccc1 (configuration not stated)	78.1*	.	.	-8.3	.
C/C=C/c1ccc(OCCCNC2CCCC2)c(OC)c1	0.2	-5.0	6.5	-60.7*	15.9
CSc1ccc(CN2CCC2(C)C(=O)NC2CCN(Cc3ccccc3)CC2)cc1 (configuration not stated)	-18.5	.	.	-110.7*	.
Cc1ccccc1Cn1c(=O)n(CCCCC(=O)NCc2ccccc2Cl)c(=O)c2ccccc21	-8.1	1.1	-0.2	.	0.0
CCCCSc1nc(C)c(C(C)=O)cc1C#N	-5.1	-4.8	7.8	-51.7*	4.2
OC1(c2ccc(Br)cc2)CCN(Cc2cccc(Br)c2)CC1	-16.6	-6.1	-2.6	-106.4*	5.5
Cc1ccc2nc(N3CCN(Cc4nnnn4Cc4ccccc4)CC3)c(C#N)cc2c1	-0.1	11.3	-14.4	-73.7*	4.9
CCOC(=O)c1ccccc1NC(=O)Cn1cc(C(=O)c2cccc(OC)c2)c(=O)c2ccc(C)nc21	1.0	-2.6	10.9	.	1.4
COc1ccc(NC(=O)c2sc3nc4c(cc3c2N)CN(C(C)C)CC4)c(OC)c1	1.3	4.9	2.9	.	6.3
Cc1cc(C)cc(OCCSc2nc3ccc(NC(=O)COc4ccccc4)cc3s2)c1	2.5	-0.5	-1.1	.	14.5
CCS(=O)(=O)N1CCc2cc(C(=O)Nc3ccc(OC)c(Cl)c3)ccc21	-10.9	-3.0	-28.1	.	1.6
CCc1ccc(NC(=O)C(CC)n2nnc(C(=O)OC)c2C(=O)OC)cc1 (configuration not stated)	-11.7	-2.0	-6.1	.	8.4
Cc1nc2c(C(=O)N3CCN(C)CC3)cnn2c(C)c1Cc1ccc(Cl)cc1	-36.9	-0.1	-15.1	-74.8*	1.4
Cc1cccc(C)c1NC(=O)CN1CCN(CCCC(c2ccc(F)cc2)c2ccc(F)cc2)CC1	-78.9	-5.9	-53.1*	-78.8*	8.2
Cc1[nH]c2ccccc2c1C(=O)CN1CCN(C/C=C/c2ccccc2)CC1	-3.2	-9.5	-21.0	-2.8	21.6
Nn1c(SCC(=O)Nc2ccc3c(c2)OCCO3)nnc1-c1ccncc1	2.6	-1.5	-14.9	2.7	2.0
COc1cccc2c1[C@@H]1CN(CCCCn3c(=O)[nH]c4c(sc5ncc(-c6ccccc6)nc54)c3=O)C[C@@H]1CO2	-16.4	-4.4	-17.0	-98.6*	-1.5
CCCCOC(=O)c1ccc(NS(=O)(=O)c2c(C)nc3scc(C)n3c2=O)cc1	36.5*	2.5	4.8	.	10.2
COc1ccc(CCn2c3c(c(=O)[nH]c2=O)C(NC(=O)c2ccccc2OC)(C(F)(F)F)C(=O)N3)cc1OC (configuration not stated)	-11.1	-0.9	-10.7	.	1.9
CCCN(C(=O)c1ccc2c(SCC(=O)O)c3c(nc2c1)CCC3)c1cccc(C)c1	2.8	-5.2	-39.5*	7.3	0.4
CCN(CC)S(=O)(=O)c1ccc(NC(=O)CC(NC(C)=O)c2ccccc2)cc1 (configuration not stated)	2.4	0.9	.	-77.7*	-0.7
O=C(Cc1ccc(S(=O)(=O)N2CCOCC2)s1)N1CCN(c2cccc(C(F)(F)F)c2)CC1	14.1	-5.9	-32.0*	18.5	14.1
SMILES	D3 ag	D1 PAM	D1 antagonist	DRD3 antagonist	D1 agonist
COCCn1c(=O)[nH]c2cc(C(=O)NCCN3CCN(c4ccccc4F)CC3)ccc2c1=O	12.9	-7.3	-18.2	-56.5*	1.5
CCc1ccc(N=C2NC(=O)/C(=C/c3cc(OC)c(O)c(OC)c3)S2)cc1	-8.6	-1.8	0.7	-22.6	21.0
COc1ccc(NC(=O)CSC2=Nc3ccccc3C3=NC(CC(=O)NCc4ccc(F)cc4)C(=O)N23)cc1 (configuration not stated)	-13.9	2.5	-19.0	.	1.7
Cc1ccc(-c2nnc(Nc3ccc(S(N)(=O)=O)cc3)c3ccccc23)cc1S(=O)(=O)N1CCOCC1	-18.5	0.6	-15.4	.	2.2
Cc1ccc(CNC(=O)CSc2c3c(nc4cc(Cl)ccc24)CCCC3)o1	-1.4	-4.5	-5.5	-76.3*	0.5
CC1=C/C(=C\C=C(C#N)C#N)N(C)c2ccccc21	5.1	-11.6	-34.5*	-25.3	45.4*
CCc1c(C)sc2c1CCN(C(=O)Nc1cc(C)ccc1OC)C2c1ccc(F)cc1 (configuration not stated)	-6.5	-0.2	6.0	.	6.6
O=C1[C@H]2[C@@H](c3ccccc3)N[C@]3(CCCN(Cc4ccco4)C3=O)[C@H]2C(=O)N1Cc1ccccc1	-2.9	.	.	-56.0*	.
O=C(CCN1C(=O)C2C3C=CC(C3)C2C1=O)Nc1nccs1 (configuration not stated)	3.4	-15.2	-63.8*	6.9	0.2
Cc1cccc(Oc2ncnc3oc(-c4ccccc4)cc23)c1C	3.4	-10.7	-81.3*	43.5	0.9
CCCn1c2ccccc2c2cnn(CC(=O)NCc3ccc(OC)cc3)c(=O)c21	12.9	-3.1	-1.0	.	0.7
CN(C)C(=O)N1CCN(S(=O)(=O)c2ccc3ccccc3c2)CC1	30.5*	-3.1	3.1	-11.2	5.4
COc1cc(OC)cc(C(=O)Nn2c(C)nc3ccccc3c2=O)c1	2.9	-2.2	-21.4	9.5	2.1
Cc1ccc(S(=O)(=O)NC2(C(F)(F)F)C(=O)Nc3c2c(=O)n(C)c(=O)n3C)cc1 (configuration not stated)	-11.7	0.1	-15.5	-20.0	2.6
S=C(Nc1ccc(Cl)cc1)NC1CCN(Cc2ccccc2)CC1	-20.7	-0.1	-78.1*	-60.1*	39.4*
COc1ccccc1CNC(=O)c1ccc2c(c1)sc1nc(-c3ccc(F)cc3)cn12	-2.3	-1.9	4.2	.	-0.1
CCN(Cc1ccccc1)C(=O)c1ccc(C(=O)N(CC)Cc2ccccc2)cc1	-9.4	0.8	-62.0*	-19.1	3.6
Cc1c(/C=N/NC(=O)c2ccc3c(c2)OCO3)cnn1C	-1.2	-1.9	4.8	5.1	1.6
COc1ccc(CC2(CO)CCN(C(C)COc3ccccc3)CC2)cc1 (configuration not stated)	18.1	-3.3	0.5	?	0.5
c1ccc(-c2ncc(CN3CCN(c4ccccn4)CC3)[nH]2)cc1	-12.0	1.8	-11.1	-104.8*	2.4
